The text below walks through data of PubChem BioAssay (EPA / NIEHS).

Results filed as inconclusive are left out. Some structures have more than one record in an assay (separate samples or runs), and their calls can disagree. Calls of active or inactive are those of the source. How the source made its calls, unless noted: active means hit-call score of the fitted dose curve at least 0.9, where 1 is the maximum; inconclusive means response in the unintended direction; inactive means score below 0.9. Peptide text beside a SMILES is read from it.

By AC50 is commonly meant the concentration giving half of the maximal activity seen.

Assay [1] deals with human RAR-related Orphan Receptor beta (RORb), RORB (gene 6096) (UniProt Q92753). Kind of assay: ATG_RORb_TRANS: Attagene TRANS-FACTORIAL HepG2 Assay for human RAR-related Orphan Receptor beta (RORb) (AID 2283010). In outline: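 Read-out is reporter mRNA induction, quantified by RT-PCR with fluorescent capillary electrophoresis, 24 h post-dose in transiently transfected HepG2 expressing exogenous NR-Gal4 chimera. Activity fitted upward versus DMSO.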

In assay [2] the target is Retinoic acid receptor RXR-alpha (Homo sapiens) (UniProt P19793). Put plainly: ATG_RXRa_TRANS: Attagene TRANS-FACTORIAL HepG2 Assay for human Retinoid X Receptor alpha (RXRa) (AID 2283012). In outline: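 TRANS format reporting activity of exogenous RXRa-Gal4 chimera in transiently transfected HepG2, 24 h exposure. Reporter transcripts quantified by RT-PCR with capillary electrophoresis, with gain of signal scored relative to DMSO.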

Assay [3] addresses human Thyroid Receptor alpha (THRa1), THRA (gene 7067) (UniProt P10827). Kind of assay: ATG_THRa1_TRANS: Attagene TRANS-FACTORIAL HepG2 Assay for human Thyroid Receptor alpha (THRa1) (AID 2283014). In outline:
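HepG2 cells transiently transfected with multiplexed GAL4-UAS reporter units for exogenous chimeric THRa1-Gal4; reporter mRNA measured 24 h after dosing by RT-PCR, 6-FAM labelling, HpaI digestion and capillary electrophoresis. Gain-of-signal fitted versus DMSO baseline.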

Read-out in assay [4]: Interleukin-1 alpha (IL1a), IL1A (gene 3552)
Kind of assay: BSK_BE3C_IL1a: BioMAP Diversity Plus: BE3C Assay for Interleukin-1 alpha (IL1a) Biomarker Activity (AID 2283016; active means hit-call score of the fitted dose curve at least 0.9, where 1 is the maximum; inactive means score below 0.9). The note with it: primary human bronchial epithelial cells; actives raise or lower the signal. In outline:
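IL-1a measured by ELISA after 24 h treatment of human primary bronchial epithelial cells, with gain or loss of signal fitted versus DMSO. Parallel cultures stained with SRB gauge overt cytotoxicity.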

Read-out in assay [5]: Monocyte Chemoattractant Protein-1 (MCP1), CCL2 (gene 6347)
Put plainly: BSK_3C_MCP1: BioMAP Diversity Plus: 3C Assay for Monocyte Chemoattractant Protein-1 (MCP1) Biomarker Activity (AID 2283017; active means hit-call score of the fitted dose curve at least 0.9, where 1 is the maximum; inactive means score below 0.9). The note with it: primary human endothelial cells (HUVEC); actives raise or lower the signal. In outline:
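Primary human umbilical vein endothelial cells (3C system) were exposed to test chemical for 24 h, after which MCP-1 was quantified by ELISA. Activity was fitted bidirectionally against DMSO as negative control and baseline.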

Read-out in assay [6]: Monocyte Chemoattractant Protein-1 (MCP1), CCL2 (gene 6347)
Kind of assay: BSK_4H_MCP1: BioMAP Diversity Plus: 4H Assay for Monocyte Chemoattractant Protein-1 (MCP1) Biomarker Activity (AID 2283018; active means hit-call score of the fitted dose curve at least 0.9, where 1 is the maximum; inactive means score below 0.9). The note with it: primary human endothelial cells (HUVEC); actives raise or lower the signal. In outline:
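ELISA of MCP-1 (CCL2) 24 h after chemical dosing of HUVEC in the BioMAP 4H system. Gain or loss versus DMSO fitted; parallel SRB staining (560 nm) tracked overt cytotoxicity.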

Read-out in assay [7]: Human Leukocyte Antigen - DR isotype (HLADR), HLA-DRA (gene 3122)
Put plainly: BSK_3C_HLADR: BioMAP Diversity Plus: 3C Assay for Human Leukocyte Antigen - DR isotype (HLADR) Biomarker Activity (AID 2283019; active means hit-call score of the fitted dose curve at least 0.9, where 1 is the maximum; inactive means score below 0.9;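 further: ELISA of cell-surface HLA-DR on HUVEC 24 h after dosing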). The settings on record: primary human endothelial cells (HUVEC); actives raise or lower the signal. In outline:
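Primary human umbilical vein endothelial cells (3C system) were dosed with compound and cell-surface HLA-DR was quantified by ELISA at 24 h. Activity was fitted bidirectionally against DMSO as negative control and baseline.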

Read-out in assay [8]: Interleukin-8 (IL8), CXCL8 (gene 3576)
Put plainly: BSK_3C_IL8: BioMAP Diversity Plus: 3C Assay for Interleukin-8 (IL8) Biomarker Activity (AID 2283020; active means hit-call score of the fitted dose curve at least 0.9, where 1 is the maximum; inactive means score below 0.9). The settings on record: primary human endothelial cells (HUVEC); actives raise or lower the signal. In outline:
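IL-8 was measured by ELISA in HUVEC cultures 24 h after chemical dosing, with gain or loss of signal fitted relative to DMSO. Parallel SRB total-protein staining tracked overt cytotoxicity.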

Read-out in assay [9]: Monokine induced gamma interferon (MIG), CXCL9 (gene 4283)
Put plainly: BSK_3C_MIG: BioMAP Diversity Plus: 3C Assay for Monokine induced gamma interferon (MIG) Biomarker Activity (AID 2283021; active means hit-call score of the fitted dose curve at least 0.9, where 1 is the maximum; inactive means score below 0.9). The settings on record: primary human endothelial cells (HUVEC); actives raise or lower the signal. In outline: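 ELISA measurement of MIG in human umbilical vein endothelial cells 24 h after treatment. Cytotoxicity tracked by SRB staining in parallel cultures; gain or loss of signal fitted relative to DMSO.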

Assay [10] is described as follows: BSK_3C_SRB: Viability Assessment in the BioMAP Diversity Plus: 3C Assay (AID 2283023; active means hit-call score of the fitted dose curve at least 0.9, where 1 is the maximum; inactive means score below 0.9;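 further: fitted both ways against DMSO so a hit may be signal rise or drop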). The note with it: primary human endothelial cells (HUVEC). In outline:
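Primary human umbilical vein endothelial cells in the 3C system were read 24 h after compound dosing. Total protein was stained with 0.1% sulforhodamine B after 10% TCA fixation and read at 560 nm, with bidirectional fitting against DMSO as baseline.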

Read-out in assay [11]: Matrix Metallopeptidase 1 (MMP1), MMP1 (gene 4312)
Kind of assay: BSK_BE3C_MMP1: BioMAP Diversity Plus: BE3C Assay for Matrix Metallopeptidase 1 (MMP1) Biomarker Activity (AID 2283024; active means hit-call score of the fitted dose curve at least 0.9, where 1 is the maximum; inactive means score below 0.9). The note with it: primary human bronchial epithelial cells; actives raise or lower the signal. In outline: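 ELISA measurement of MMP-1 after 24 h compound exposure of primary human bronchial epithelial cells. Changes in either direction fitted relative to DMSO; parallel SRB staining checked overt cytotoxicity.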

Assay [12] is described as follows: BSK_3C_Vis: BioMAP Diversity Plus: 3C Assay for Morphology Visualization (AID 2283025; active means hit-call score of the fitted dose curve at least 0.9, where 1 is the maximum; inactive means score below 0.9;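 further: fitted both ways so gain or loss versus DMSO counts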). The settings on record: primary human endothelial cells (HUVEC). In outline: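 Light-microscopy visualization of HUVEC cultures at 24 h post-treatment, with DMSO as baseline for bidirectional fitting.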
Read-out in assay [13]: Pselectin, SELP (gene 6403)
Put plainly: BSK_4H_Pselectin: BioMAP Diversity Plus: 4H Assay for Pselectin Biomarker Activity (AID 2283026; active means hit-call score of the fitted dose curve at least 0.9, where 1 is the maximum; inactive means score below 0.9). The settings on record: primary human endothelial cells (HUVEC); actives raise or lower the signal. In outline:
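ELISA of surface P-selectin on HUVEC, 24 h after dosing, with parallel SRB staining (0.1% after 10% TCA fixation, 560 nm) for overt cytotoxicity. Activity fitted in both directions relative to DMSO.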

Assay [14] can be described thus: BSK_4H_SRB: Viability Assessment in the BioMAP Diversity Plus: 4H Assay (AID 2283027; active means hit-call score of the fitted dose curve at least 0.9, where 1 is the maximum; inactive means score below 0.9;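 further: cells exposed to compound for 24 h before staining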). The settings on record: primary human endothelial cells (HUVEC). In outline:
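HUVEC, 24 h post-dose; 10% TCA fix, 0.1% SRB stain, A560 nm. Total protein = overt cytotoxicity, parallel to biomarker read. Bidirectional fit vs DMSO baseline.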

A short description of assay [15]: BSK_BE3C_SRB: Viability Assessment in the BioMAP Diversity Plus: BE3C Assay (AID 2283028; active means hit-call score of the fitted dose curve at least 0.9, where 1 is the maximum; inactive means score below 0.9). The note with it: primary human bronchial epithelial cells. In outline:
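Human primary bronchial epithelial cells were exposed to test chemicals for 24 h. Total protein in parallel cultures was then measured by staining with 0.1% sulforhodamine B after 10% TCA fixation, with absorbance read at 560 nm. Activity was fitted bidirectionally against DMSO.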

Read-out in assay [16]: Thrombomodulin, THBD (gene 7056)
Put plainly: BSK_3C_Thrombomodulin: BioMAP Diversity Plus: 3C Assay for Thrombomodulin Biomarker Activity (AID 2283029; active means hit-call score of the fitted dose curve at least 0.9, where 1 is the maximum; inactive means score below 0.9). The note with it: primary human endothelial cells (HUVEC); actives raise or lower the signal. In outline: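 ELISA measurement of thrombomodulin on HUVEC surface 24 h after chemical dosing; activity fitted in both directions relative to DMSO vehicle.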

The target in assay [17] is human RAR-related Orphan Receptor gamma (RORg), RORC (gene 6097) (UniProt P51449). Put plainly: ATG_RORg_TRANS: Attagene TRANS-FACTORIAL HepG2 Assay for human RAR-related Orphan Receptor gamma (RORg) (AID 2283011). In outline: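 Readout: reporter transcript induction (RT-PCR, fluorescent primer extension, capillary electrophoresis) after 24 h compound exposure of transiently transfected HepG2 cells carrying a RORg-Gal4 chimera and GAL4-UAS reporters; DMSO served as baseline, with increasing signal fitted.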

The target in assay [18] is human Retinoid X Receptor beta (RXRb), RXRB (gene 6257) (UniProt P28702). Put plainly: ATG_RXRb_TRANS: Attagene TRANS-FACTORIAL HepG2 Assay for human Retinoid X Receptor beta (RXRb) (AID 2283013). In outline:
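Readout is reporter transcript induction after 24 h dosing. It is measured by RT-PCR of total RNA followed by fluorescent capillary electrophoresis. HepG2 liver cells carry transfected multiple reporter units driven by an exogenous RXRb-Gal4 fusion; activity is relative to DMSO.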

In assay [19] the target is human Vitamin D Receptor (VDR), VDR (gene 7421) (UniProt P11473). Put plainly: ATG_VDR_TRANS: Attagene TRANS-FACTORIAL HepG2 Assay for human Vitamin D Receptor (VDR) (AID 2283022). In outline:
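HepG2 cells were transiently transfected with multiple GAL4-UAS reporter units, so signal reflects exogenous chimeric receptor-Gal4 activity. After 24 h compound exposure, reporter mRNA was measured by RT-PCR, fluorescent labelling and capillary electrophoresis, fitted for gain of signal versus DMSO.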

Read-out in assay [20]: E-selectin (Homo sapiens) (UniProt P16581)
Put plainly: BSK_3C_Eselectin: BioMAP Diversity Plus: 3C Assay for Eselectin Biomarker Activity (AID 2283015; active means hit-call score of the fitted dose curve at least 0.9, where 1 is the maximum; inactive means score below 0.9;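 further: cell surface E-selectin protein quantified by ELISA 24 h after dosing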). The settings on record: primary human endothelial cells (HUVEC); actives raise or lower the signal. In outline:
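Primary human umbilical vein endothelial cells (3C system) were dosed with chemical and cell-surface E-selectin measured by ELISA 24 h later. Bidirectional curve fitting used DMSO as negative control and baseline.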

human Retinoid X Receptor beta (RXRb), RXRB (gene 6257), sequence (P28702 whole entry, looked up, the tested form may be a part): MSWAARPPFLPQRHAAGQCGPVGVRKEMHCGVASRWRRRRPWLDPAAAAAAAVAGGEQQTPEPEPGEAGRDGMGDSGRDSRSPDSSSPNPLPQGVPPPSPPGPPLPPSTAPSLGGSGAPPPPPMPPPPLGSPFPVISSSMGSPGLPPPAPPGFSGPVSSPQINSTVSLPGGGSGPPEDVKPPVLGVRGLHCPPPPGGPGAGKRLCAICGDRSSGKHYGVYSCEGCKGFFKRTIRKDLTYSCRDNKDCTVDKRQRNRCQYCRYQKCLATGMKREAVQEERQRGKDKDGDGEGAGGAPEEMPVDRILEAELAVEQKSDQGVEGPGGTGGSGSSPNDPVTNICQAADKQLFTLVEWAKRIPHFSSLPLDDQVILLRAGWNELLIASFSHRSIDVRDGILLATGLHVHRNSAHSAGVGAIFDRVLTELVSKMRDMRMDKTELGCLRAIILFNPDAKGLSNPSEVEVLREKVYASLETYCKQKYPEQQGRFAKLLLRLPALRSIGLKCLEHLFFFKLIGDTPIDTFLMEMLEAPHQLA
human Vitamin D Receptor (VDR), VDR (gene 7421), sequence (P11473 whole entry, looked up, the tested form may be a part): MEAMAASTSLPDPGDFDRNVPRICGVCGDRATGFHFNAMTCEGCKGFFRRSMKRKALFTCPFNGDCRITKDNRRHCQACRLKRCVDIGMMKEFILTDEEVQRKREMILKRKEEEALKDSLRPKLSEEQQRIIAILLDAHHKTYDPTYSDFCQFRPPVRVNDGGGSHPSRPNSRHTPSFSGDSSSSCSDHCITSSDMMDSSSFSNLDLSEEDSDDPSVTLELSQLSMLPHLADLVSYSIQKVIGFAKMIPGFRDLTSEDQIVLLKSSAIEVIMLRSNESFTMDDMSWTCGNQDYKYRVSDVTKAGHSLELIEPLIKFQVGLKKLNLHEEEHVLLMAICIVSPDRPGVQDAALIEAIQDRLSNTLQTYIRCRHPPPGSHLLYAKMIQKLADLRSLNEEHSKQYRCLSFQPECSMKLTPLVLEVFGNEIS
human Thyroid Receptor alpha (THRa1), THRA (gene 7067), sequence (P10827 whole entry, looked up, the tested form may be a part): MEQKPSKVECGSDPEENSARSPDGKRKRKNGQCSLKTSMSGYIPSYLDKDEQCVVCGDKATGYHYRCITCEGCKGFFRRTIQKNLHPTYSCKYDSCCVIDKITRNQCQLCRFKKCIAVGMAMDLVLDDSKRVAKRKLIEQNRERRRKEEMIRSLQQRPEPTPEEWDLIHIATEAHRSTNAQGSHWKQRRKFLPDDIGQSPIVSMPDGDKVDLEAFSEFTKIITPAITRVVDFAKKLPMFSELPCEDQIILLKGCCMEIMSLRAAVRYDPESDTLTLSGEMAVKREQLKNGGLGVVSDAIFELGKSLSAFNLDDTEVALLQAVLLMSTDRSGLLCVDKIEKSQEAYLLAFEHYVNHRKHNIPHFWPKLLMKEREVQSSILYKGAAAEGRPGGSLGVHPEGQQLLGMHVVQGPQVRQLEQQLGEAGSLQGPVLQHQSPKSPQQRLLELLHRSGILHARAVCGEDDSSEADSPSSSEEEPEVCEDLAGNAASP
human RAR-related Orphan Receptor beta (RORb), RORB (gene 6096), sequence (Q92753 whole entry, looked up, the tested form may be a part): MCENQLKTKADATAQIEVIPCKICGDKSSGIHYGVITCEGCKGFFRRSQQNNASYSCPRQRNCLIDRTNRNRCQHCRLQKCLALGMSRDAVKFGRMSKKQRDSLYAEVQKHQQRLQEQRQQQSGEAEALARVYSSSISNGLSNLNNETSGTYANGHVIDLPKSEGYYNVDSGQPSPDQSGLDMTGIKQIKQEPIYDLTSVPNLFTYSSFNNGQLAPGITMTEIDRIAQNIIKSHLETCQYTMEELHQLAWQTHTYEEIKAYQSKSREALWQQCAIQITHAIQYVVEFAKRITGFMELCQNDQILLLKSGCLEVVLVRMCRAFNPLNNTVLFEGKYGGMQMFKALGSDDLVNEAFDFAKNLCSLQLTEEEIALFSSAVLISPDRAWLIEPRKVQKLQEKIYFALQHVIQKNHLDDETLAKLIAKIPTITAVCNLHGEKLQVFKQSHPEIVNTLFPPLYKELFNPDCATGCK
Retinoic acid receptor RXR-alpha (Homo sapiens), sequence (P19793 whole entry, looked up, the tested form may be a part): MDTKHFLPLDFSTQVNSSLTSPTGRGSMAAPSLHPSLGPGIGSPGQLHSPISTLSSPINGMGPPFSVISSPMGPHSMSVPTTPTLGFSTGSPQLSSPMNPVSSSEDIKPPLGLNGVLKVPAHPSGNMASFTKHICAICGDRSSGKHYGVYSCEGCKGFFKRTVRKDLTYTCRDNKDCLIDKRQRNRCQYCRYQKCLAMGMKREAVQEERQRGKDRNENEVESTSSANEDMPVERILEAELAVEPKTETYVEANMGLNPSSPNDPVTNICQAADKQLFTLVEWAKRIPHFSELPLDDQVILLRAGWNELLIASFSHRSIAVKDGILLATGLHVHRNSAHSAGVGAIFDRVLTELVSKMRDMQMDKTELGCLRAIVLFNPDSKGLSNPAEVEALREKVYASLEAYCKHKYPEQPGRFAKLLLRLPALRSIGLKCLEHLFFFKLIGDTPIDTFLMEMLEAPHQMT
human RAR-related Orphan Receptor gamma (RORg), RORC (gene 6097), sequence (P51449 whole entry, looked up, the tested form may be a part): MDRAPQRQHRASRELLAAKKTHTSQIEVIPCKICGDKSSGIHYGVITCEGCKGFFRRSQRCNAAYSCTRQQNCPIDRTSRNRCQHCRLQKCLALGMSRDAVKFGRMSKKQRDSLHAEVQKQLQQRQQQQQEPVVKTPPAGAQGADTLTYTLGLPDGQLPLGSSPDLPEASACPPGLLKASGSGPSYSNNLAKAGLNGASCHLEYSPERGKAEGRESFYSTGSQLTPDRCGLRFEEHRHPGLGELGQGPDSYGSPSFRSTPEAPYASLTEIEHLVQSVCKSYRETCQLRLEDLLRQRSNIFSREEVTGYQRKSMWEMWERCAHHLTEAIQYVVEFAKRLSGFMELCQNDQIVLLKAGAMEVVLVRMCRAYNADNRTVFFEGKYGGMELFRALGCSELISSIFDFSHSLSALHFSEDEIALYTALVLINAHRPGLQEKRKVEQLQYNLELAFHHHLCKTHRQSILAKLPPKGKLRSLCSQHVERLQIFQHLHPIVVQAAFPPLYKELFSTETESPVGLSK
E-selectin (Homo sapiens), sequence (P16581 whole entry, looked up): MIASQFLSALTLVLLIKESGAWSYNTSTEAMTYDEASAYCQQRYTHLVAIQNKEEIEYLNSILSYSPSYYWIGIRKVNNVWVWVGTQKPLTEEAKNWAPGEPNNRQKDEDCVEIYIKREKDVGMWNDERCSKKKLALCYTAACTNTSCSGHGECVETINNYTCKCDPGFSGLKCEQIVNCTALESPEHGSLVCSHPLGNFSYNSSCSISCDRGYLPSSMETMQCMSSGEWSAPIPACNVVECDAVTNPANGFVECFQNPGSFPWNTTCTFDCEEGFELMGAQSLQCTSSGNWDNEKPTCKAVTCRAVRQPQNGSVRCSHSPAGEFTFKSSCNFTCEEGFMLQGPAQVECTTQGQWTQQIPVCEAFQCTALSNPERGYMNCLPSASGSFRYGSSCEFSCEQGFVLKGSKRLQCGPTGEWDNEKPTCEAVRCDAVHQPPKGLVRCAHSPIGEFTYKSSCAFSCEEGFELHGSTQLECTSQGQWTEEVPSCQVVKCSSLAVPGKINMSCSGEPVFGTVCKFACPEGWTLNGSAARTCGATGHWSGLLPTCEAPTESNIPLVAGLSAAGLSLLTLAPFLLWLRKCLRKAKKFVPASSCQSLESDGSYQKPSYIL

As to `CCCCCCC=O`, the outcome in [1], in [2], in assay [3], in assay [4], in assay [5] and in assay [6] was inactive. Moreover, the result in assay [7], in [8], in [9], in [10], in assay [11] and in assay [12] was inactive. For the same compound, the result in assay [13], in assay [14], in assay [15] and in assay [16] was inactive.
In the case of `N#Cc1ccc(C2CCCc3cncn32)cc1` (stereo not drawn), the outcome in assay [17] was inactive.
Turning to `CC(=O)OCc1ccccc1`, the call in [1], in [2], in assay [18] and in assay [19] was inactive.
With `O=C1CCCCC1C1CCCCC1` (stereo not drawn), the compound was classed as inactive in assay [1], in [2], in assay [18] and in [19].
Consider `NNS(=O)(=O)c1ccc(Oc2ccc(S(=O)(=O)NN)cc2)cc1`, for which the compound was classed as inactive in [1] and in [19].
As for `CC(=O)CC(=O)Nc1ccccc1C`, the result in assay [1] and in assay [18] was inactive.
In the case of `CC(C=O)c1ccccc1` (stereo not drawn), the compound was called inactive in assay [1], in [2], in assay [18] and in assay [19].
As to `CC(=O)OC/C=C(/C)CCC=C(C)C`, the compound was called inactive in [1], in assay [2] and in assay [18].
Consider `CC1=CCC2CC1C2(C)C` (stereo not drawn), for which the result in [1], in assay [18] and in [19] was inactive.
In the case of `C=C[C@@]1(C)CC(=O)[C@]2(O)[C@@]3(C)[C@@H](O)CCC(C)(C)[C@@H]3[C@H](O)[C@H](OC(C)=O)[C@@]2(C)O1`, the call in assay [1] and in assay [19] was inactive. The half-maximal activity concentration (AC50) in [18] was 3640 nM (active); in assay [3], 33400 nM (active).
For the compound `CC(=O)CCC=C(C)C`, the call in assay [1], in assay [18], in [3] and in assay [19] was inactive.
As for `COC(=O)[C@H](Cc1ccccc1)NC(=O)[C@@H](N)CC(=O)O` (H-Asp-Phe-OMe), the compound was called inactive in assay [1] and in [3].
For `C=C(C)C(=O)OCCOC(=O)C(=C)C`, the compound was classed as inactive in [1], in [2], in assay [18] and in [19].
On to `COC(=O)c1ccc(C(=O)OC)c(C(=O)OC)c1`, for which the result in assay [1] and in assay [18] was inactive.
With `CCOc1ccc(NC(N)=O)cc1`, the outcome in [1], in [18] and in assay [3] was inactive.
As to `C=C(C)OC(C)=O`, the call in assay [17] was inactive.
As for `C=C(C)C1CC=C(C)C(OC(C)=O)C1` (stereo not drawn), the compound was called inactive in assay [1], in [18] and in [19].
For the compound `CC(c1cc(C(C)(C)C)cc(C(C)(C)C)c1O)c1cc(C(C)(C)C)cc(C(C)(C)C)c1O`, the result in assay [1], in assay [3], in assay [4], in assay [5], in assay [6] and in assay [7] was inactive. For the same compound, the result in assay [8], in assay [9], in assay [10], in assay [11], in [12] and in [14] was inactive. In addition, the outcome in [15] and in assay [16] was inactive. Also, the AC50 in [18] is 1830 nM (active); in [13], 965 nM (active).
Regarding `c1ccc2c(c1)[nH]c1ccccc12`, the compound was classed as inactive in assay [1], in assay [2], in [18], in assay [3], in assay [20] and in [4]. Also, the outcome in assay [5], in assay [6], in [7], in assay [8], in assay [9] and in [10] was inactive. Also, the outcome in assay [11], in [12], in assay [13], in assay [14], in [15] and in [16] was inactive. Also, the values for the AC50 in assay [11] and in [16] were 126 nM (active) and 6870 nM (active), respectively.
